# Measurements reported in PubChem BioAssay AID488975 (Johns Hopkins Ion Channel Center, 2010).
# The campaign covered roughly 310,000 compounds. About 2,600 (0.84%) were called active. This is one part of a sample in which actives are shown more often than they occur.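 The calls were made as follows: active = B-score over 3 SD under the library average, and starting fluorescence ratio not unusually high; inactive = the rest.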
# Target: High affinity choline transporter 1 (Homo sapiens) (UniProt Q9GZV3)
# Sequence (Q9GZV3 whole entry, looked up): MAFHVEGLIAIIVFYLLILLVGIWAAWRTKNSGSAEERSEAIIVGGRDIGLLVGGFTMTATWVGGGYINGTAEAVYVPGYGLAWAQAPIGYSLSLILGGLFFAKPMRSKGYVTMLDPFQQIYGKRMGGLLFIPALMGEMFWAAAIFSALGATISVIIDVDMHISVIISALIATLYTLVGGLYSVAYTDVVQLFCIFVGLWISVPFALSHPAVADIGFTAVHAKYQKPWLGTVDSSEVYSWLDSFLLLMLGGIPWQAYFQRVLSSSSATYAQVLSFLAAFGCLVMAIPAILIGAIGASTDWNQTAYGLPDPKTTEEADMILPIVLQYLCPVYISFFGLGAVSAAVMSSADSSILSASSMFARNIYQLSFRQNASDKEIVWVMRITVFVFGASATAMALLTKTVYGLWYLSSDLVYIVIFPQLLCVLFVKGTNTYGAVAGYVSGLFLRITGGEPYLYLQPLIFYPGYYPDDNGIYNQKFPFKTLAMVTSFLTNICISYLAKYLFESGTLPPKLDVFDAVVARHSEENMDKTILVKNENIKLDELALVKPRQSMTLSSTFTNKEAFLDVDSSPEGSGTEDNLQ
# Test: inhibitors of human choline transporter CHT (AID 488975);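 as to B-score: choline stimulus applied at its EC90 after an EC20 pre-addition; B-score computed on integrated fluorescence ratio after choline addition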
# Settings: CHT-expressing cells, membrane potential dye, choline response, at 10 µM; hits give low values
row,SMILES,B-score
1,O=C(NCC1(N2CCCCC2)CCCCC1)c1ccc(NS(=O)(=O)c2ccc(F)cc2)cc1,inactive
2,O=C(NCc1ccco1)/C(=C/c1ccco1)NC(=O)c1ccccc1,inactive
3,Cc1c(Cl)cccc1NC(=O)Nc1ccc(C(=O)N2CCCC2)cc1,inactive
4,CCC1(c2ccccc2)NC(=O)N(CC(=O)c2ccc3c(c2)OCO3)C1=O (configuration not stated),inactive
5,FC(F)(F)c1cccc(NC(=S)Nc2cccc(Cl)c2)c1,-9.9 (active)
6,COc1cccc(CNC(=O)C(=O)NCCC2CCCCN2S(=O)(=O)c2ccc(C)cc2)c1 (configuration not stated),inactive
7,CCN1C(=O)[C@H]2[C@@H](c3ccc(SC4CCCCC4)c(OC)c3)N[C@@](Cc3ccccc3)(C(=O)OC)[C@H]2C1=O,inactive
8,O=C(COc1ccccc1Cl)Nc1ccccc1C(=O)NC1CC1,inactive
9,CS(=O)(=O)N1CCC(C(=O)N2CCN(c3ccccc3)CC2)CC1,inactive
10,COC(=O)[C@]1(C)N[C@H](c2ccc(-c3ccc(Cl)c(Cl)c3)cc2)[C@@H]2C(=O)N(C)C(=O)[C@@H]21,inactive
11,COc1ccc(C(CNC(=O)c2cccc(S(=O)(=O)Nc3ccccc3Cl)c2)N2CCOCC2)cc1 (configuration not stated),inactive
12,CCCCCCc1ccc(O)cc1O,-6.74 (active)
13,O=C(NCC(c1cccs1)N1CCOCC1)c1cc(Cl)ccc1[N+](=O)[O-] (configuration not stated),inactive
14,COc1ccc(NC(=O)CN2C(=O)CSc3ccc(S(=O)(=O)N4CCC(C)CC4)cc32)cc1,inactive
15,Cc1ccc(C(=O)NNC(=O)c2ccncc2)cc1S(=O)(=O)N1CCCCC1,inactive
16,CCCCOc1ccc(Cl)cc1CSc1nncn1N,-4.96 (active)
17,Cn1c(=N)n(CC(O)c2cccs2)c2ccccc21 (configuration not stated),inactive
18,CCN(C(=O)CSc1ncn[nH]1)c1cccc2ccccc12,inactive
19,S=C(Nc1cccc(Cl)c1)Nc1ccc2cn[nH]c2c1,inactive
20,CCOC(=O)c1ccc(NC(=O)c2cccnc2)cc1,inactive
21,COc1ccc(S(=O)(=O)N2CCCC2CNC(=O)C(=O)NC2CC2)cc1 (configuration not stated),inactive
22,CCOC(=O)N1CCN(C(=O)c2ccc(S(=O)(=O)Nc3cccc(C(F)(F)F)c3)cc2)CC1,inactive
23,COc1ccc(/C=C2/SC(=O)N(CCCCCC(=O)Nc3ccccc3C(=O)O)C2=S)cc1,-9.31 (active)
24,CCC1CCCCN1CCCNC(=O)C1CCC(Cn2c(=O)[nH]c3ccccc3c2=O)CC1 (configuration not stated),inactive
25,O=C(O/N=C(/c1ccccc1)c1ccncc1)c1ccccc1[N+](=O)[O-],-5.03 (active)
26,CN(CCO)c1ccc(/C=N/Nc2nncc3ccccc23)cc1,inactive

row,SMILES,B-score
1,CCC(C)c1ccc(NC(=S)NCc2ccccn2)cc1 (configuration not stated),-9.17 (active)
2,CCc1ccccc1N1CN(Cc2ccco2)CNC1=S,-5.54 (active)
3,COc1ccccc1NC(=O)C(C)OC(=O)c1ccc(-n2cnnn2)cc1 (configuration not stated),inactive
4,CCOc1ccc(S(=O)(=O)N2CCN(C(=S)NCC3CCCO3)CC2)cc1 (configuration not stated),inactive
5,CCOc1ccc(C(=O)Nc2ccc(S(=O)(=O)Nc3cc(C)on3)cc2)cc1,inactive
6,CC(C)(C)C(=O)/C(C#N)=C/c1ccc(O)cc1,-5.45 (active)
7,O=C(Nc1ccc2c(c1)CCC2)c1cccc(S(=O)(=O)N2CCN(c3ccc(F)cc3)CC2)c1,inactive
8,COc1ccc(S(=O)(=O)NCc2cccnc2)cc1NC(=O)c1ccc(C)cc1,inactive
9,Cc1cc(Nc2ccc(Br)cc2)nc2ccccc12,inactive
10,Cc1sc2nc(CSCC(=O)NC3CCCCC3)[nH]c(=O)c2c1C,inactive
11,Cc1ccc(C)c(OCCC(=O)Nc2cccc(S(=O)(=O)N3CCCC3)c2)c1,inactive
12,CC(NC(=O)c1ccccc1F)c1cccc2ccccc12 (configuration not stated),inactive
13,CCN(CC)c1ccc(/C=N/NC(=O)CNC(=O)c2cccnc2)cc1,inactive
14,C/C(=N\NC(=O)c1cccc(N2CCCC2=O)c1)c1ccc(N)cc1,inactive
15,CCC(C)NC(=O)Cn1nc(C(F)(F)F)c2c1CCC2 (configuration not stated),inactive
16,Cc1ccc2c(C)c(C(=O)N3CCC(N4CCC(C(=O)NC5CC5)CC4)CC3)oc2c1,-8.96 (active)
17,CCC(C)NC(=O)c1ccc(N2CCC3(CC2)OCCO3)c([N+](=O)[O-])c1 (configuration not stated),inactive
18,Cc1ccc([N+](=O)[O-])cc1S(=O)(=O)N1CCCN(C)CC1,inactive
19,COc1cc(C(=O)N(C)Cc2cccc(OC)c2OC)ccc1OCC(=O)Nc1cccc(C(F)(F)F)c1,inactive
20,COc1ccc(N(C)S(=O)(=O)c2ccc3c(c2)CC(C)N3C(=O)C2CC2)c(OC)c1 (configuration not stated),inactive
21,COc1ccc(CC2c3cc(OC)c(OC)cc3CC[N+]2(C)CCC(=O)OCCCCCOC(=O)CC[N+]2(C)CCc3cc(OC)c(OC)cc3C2Cc2ccc(OC)c(OC)c2)cc1OC (configuration not stated),inactive
22,CCOc1ccc(/C=C2\SC(=S)N(NC(=O)c3ccncc3)C2=O)cc1OC,-5.15 (active)
23,O=C(CCNC(=O)c1ccc(Br)cc1)NCCCc1ccccc1,inactive
24,O=S(=O)(O)Oc1c[nH]c2ccccc12,inactive
25,COc1ccc2c(c1)[C@H]1[C@H](CO2)[C@H](c2ccccc2)[C@]2(C)C(=O)Nc3cc(F)c(F)cc3C(=O)N12,inactive
26,O=C(CCCCO)c1ccc(O)c(Cl)c1,inactive

row,SMILES,B-score
1,COc1ccc2c(c1)O/C(=C\c1ccccc1O)C2=O,inactive
2,COC(=O)[C@@]12CCCN1[C@H](c1ccc(-c3ccc(F)cc3)c(OC)c1)[C@H]1C(=O)N(C)C(=O)[C@H]12,inactive
3,CC(=O)N1CCN(C(=O)c2cc(-c3ccc(C)o3)nc3ccccc23)CC1,inactive
4,COc1ccccc1C(CNC(=O)c1cccc(NS(=O)(=O)c2ccc(Br)cc2)c1)N(C)C (configuration not stated),inactive
5,Cc1ccc2nc(SCC(=O)Nc3cccc4ccccc34)nc(=O)n2c1,inactive
6,COc1ccc(NC(=O)c2sc(N)nc2-c2ccccc2)cc1,-8.57 (active)
7,CN1C(C(=O)NCc2ccco2)CC2Cn3c(nc4ccccc43)C21 (configuration not stated),inactive
8,COc1ccc(NC(=O)c2sc(N3CCOCC3)nc2-c2ccccc2)c(OC)c1,inactive
9,CN(C(=O)c1cc2c(=O)n3ccccc3nc2s1)C1CCCCC1,inactive
10,CC1=NNC(=O)C1Cc1c(Cl)cccc1Cl (configuration not stated),inactive
11,O=S(=O)(Cc1cc(Cl)nc(-c2cccnc2)n1)c1ccccc1,-6.86 (active)
12,Nc1nonc1-n1nnc(C(=O)N/N=C/c2ccccc2O)c1CN1CCCC1,inactive
13,CC12CCC(=O)N1C(C(=O)Nc1ccc(F)c(F)c1F)CS2 (configuration not stated),inactive
14,CC(C)Cn1c(CN(Cc2ccccc2)Cc2ccccc2)nc2c1c(=O)n(C)c(=O)n2C,inactive
15,Cc1cc(C)c(S(=O)(=O)NCC(c2ccc3c(c2)OCO3)N2CCOCC2)c(C)c1 (configuration not stated),inactive
16,C/C(=N\NC(N)=S)c1ccncc1,inactive
17,CN1C(=O)/C(=C/c2ccc(C(=O)NC3CCCC3)cc2)Oc2ccccc21,inactive
18,COc1cccc(N2CC(NS(=O)(=O)c3ccc(Cl)cc3)CC2=O)c1 (configuration not stated),inactive
19,COc1cccc(-c2nn(-c3ccccc3)cc2/C=C(\C#N)C(=O)NCCCn2ccnc2)c1,-6.63 (active)
20,O=C(Cc1c[nH]c2ccccc12)OCCOC(=O)Cc1c[nH]c2ccccc12,inactive
21,CCC(C)Sc1nnc(-c2c[nH]c3ccccc23)n1CCOC (configuration not stated),inactive
22,O=C(Nc1ccccc1)c1ccco1,inactive
23,COc1ccc(-c2nn(-c3ccccc3)cc2/C=C\C(=O)N2CCOCC2)cc1[N+](=O)[O-],inactive
24,CCCCCN(C(=O)CCC(=O)OCC(=O)NC1CCC(C)CC1)c1c(N)n(CCCC)c(=O)[nH]c1=O (configuration not stated),inactive
25,CCCCN(C(=O)CSCC(=O)Nc1ccc(OC)cc1)c1c(N)n(CCC)c(=O)[nH]c1=O,inactive
26,O=C(NCCCn1ccnc1)C(=O)c1cn(CC(=O)N2CCCCCC2)c2ccccc12,-6.23 (active)

row,SMILES,B-score
1,O=C(NNC(=O)c1ccc(Cl)cc1Cl)c1cccs1,inactive
2,O=C(N/N=C/c1cc(Br)c(O)c([N+](=O)[O-])c1)C(O)(c1ccccc1)c1ccccc1,inactive
3,O=S(=O)(c1cccc(-c2nnc3n2CCCCC3)c1)N1CCOCC1,inactive
4,Cc1ccc(C(=O)NCCN2CCOCC2)cc1C,inactive
5,COc1ccc(C(CNC(=O)c2cccc(NS(=O)(=O)c3ccc(C)c(F)c3)c2)N2CCCC2)cc1 (configuration not stated),-5.37 (active)
6,COc1ccc(NC(=O)CN(C)C(=O)c2cc(-c3ccc(C)o3)nc3ccccc23)cc1,inactive
7,C=CCOc1cccc(C2C(C(=O)c3ccc(C)o3)=C(O)C(=O)N2CCCn2ccnc2)c1 (configuration not stated),inactive
8,CCCCn1c(N)c(N(CC(C)C)C(=O)c2ccc(-n3c(C)ccc3C)cc2)c(=O)[nH]c1=O,inactive
9,O=C(COC(=O)c1cc(S(=O)(=O)N2CCCCC2)ccc1Cl)NCc1ccco1,inactive
10,COc1ccc(C2=NN(C(=O)CSc3nc(=O)n4ccc(C)cc4n3)C(c3ccc(C)cc3)C2)cc1 (configuration not stated),inactive
11,CCOc1ccccc1Nc1ccc(C(=O)O)cc1[N+](=O)[O-],inactive
12,O=C(C1CCN(S(=O)(=O)c2ccc(Br)s2)CC1)N1CCN(c2ccccc2)CC1,-8.2 (active)
13,Cc1nn(C)c(C)c1NS(=O)(=O)c1ccc(OC(F)(F)F)cc1,inactive
14,CCCNC(=O)CCn1cc(-c2ccc(OC)cc2)nc1CCN,inactive
15,O=C(Nc1ccccc1C(=O)NCCCn1ccnc1)c1ccc(Cl)cc1Cl,-5.25 (active)
16,COCCn1c(CN(Cc2ccccc2)Cc2ccccc2)nc2c1c(=O)n(C)c(=O)n2C,inactive
17,OC1CN=C2Sc3ccccc3N2C1 (configuration not stated),-5.4 (active)
18,COc1ccc(/C=C2\SC(=S)N(CC(=O)NNC(=O)c3ccncc3)C2=O)cc1,inactive
19,O=C(Cn1ncc2c3ccccc3n(Cc3ccccc3)c2c1=O)NCc1ccccn1,inactive
20,COc1ccc(C(=O)N(Cc2ccccc2)c2ccc(C)cc2)cc1S(=O)(=O)N1CCOCC1,inactive
21,CC1CC(C)CN(S(=O)(=O)c2ccc(C(=O)NN3CCOCC3)cc2)C1 (configuration not stated),inactive
22,CN(Cc1ccccc1)CC(O)COc1ccc(CNCc2cc3ccccc3s2)cc1 (configuration not stated),-5.57 (active)
23,COC(=O)C1=C(C)N(C)C(C)=C(C(=O)OC)C1c1cccc(Br)c1,inactive
24,CCc1ccc(NC(=O)CN2C(=O)COc3ccc(S(=O)(=O)N4CCCC4)cc32)cc1,inactive
